Measured values as given in ChEMBL document CHEMBL3988442, “University of Dundee, Small-Polar-MMV Screening Library” (2021).

Molecular target: AMP-activated protein kinase, AMPK (Homo sapiens) (UniProt P54646+O43741+P54619+Q9UGJ0+Q9Y478+Q13131+Q9UGI9)
Assay: AMP-dependent Kinase enzyme assay. An in vitro enzyme assay that detects ADP turnover that is directly proportional to AMPK activity. This uses naive AMPK that is activated during the assay with MK-8722
Type: functional
Parameters: scale not given: direction of the effect not stated beside the values
Conditions: 30 µM

**Q.** Which Percent Effect does the source give for `O=C(CCC1CCCN(C(=O)CCN2CCCCO2)C1)N1CCCC1` (centres undefined) here?
**A.** -2.7%

**Q.** With `CNC(=O)C1(C)CN(S(=O)(=O)c2cccc(OC)c2)CCO1` (centres undefined) as the compound, how does the Percent Effect read?
**A.** 4.63%

**Q.** Which Percent Effect does the source give for `CNC(=O)c1[nH]nc2c1CN(c1cc(C3CCCNC3)nc(C)n1)CC2` (centres undefined) here?
**A.** 18.4%

**Q.** For `CC(C)N(C)S(=O)(=O)c1ccc2c(c1)CCN(C(=O)c1cnccn1)C2`, which Percent Effect is on record?
**A.** 0.361%

**Q.** With `Cn1nccc1CN1CCOC(c2cccc(Nc3ccccn3)n2)C1` (centres undefined) as the compound, how does the Percent Effect read?
**A.** 5.54%

**Q.** `CCN(Cc1ccccn1)C1CCN(c2ccccc2)C1=O` (centres undefined) was tested. Which Percent Effect did it give?
**A.** -6.67%

**Q.** `CCn1nc(C)c(C(=O)N2C[C@@H](CN(C)CCOC)[C@@H](CO)C2)c1C` was tested. Which Percent Effect did it give?
**A.** -7.64%

**Q.** Which Percent Effect does the source give for `CCCN(CCO)C(=O)c1cc(COc2ccc3c(c2)CCCC3)on1` here?
**A.** 5.46%

**Q.** Which Percent Effect does the source give for `CCc1cc(NCCCNS(C)(=O)=O)nc(-c2ccncc2)n1` here?
**A.** -3.23%

**Q.** Which Percent Effect does the source give for `CC(C)OCCN1CCC(Nc2ncccn2)CC1` here?
**A.** -1.19%

**Q.** `CN(Cc1cc(Cl)c2c(c1)OCO2)Cc1cscn1` was tested. Which Percent Effect did it give?
**A.** -12.9%

**Q.** Which Percent Effect does the source give for `COc1ccccc1CC(=O)N(C)Cc1cc(C)on1` here?
**A.** -2.06%

**Q.** How did the Percent Effect turn out when `CC(C)Cc1noc(CC2CCS(=O)(=O)C2)n1` (centres undefined) was run?
**A.** -13.3%

**Q.** For `COCCC(=O)N(C)CCC1=CCN(C)CC1`, which Percent Effect is on record?
**A.** -12.9%

**Q.** With `O=C(NCC(=O)N1CCN(c2ccccc2)CC1)c1sccc1C1CC1` as the compound, how does the Percent Effect read?
**A.** -5.62%

**Q.** For `O=C(COC1CCCC1)NCc1ccc(O)c(F)c1`, which Percent Effect is on record?
**A.** 8.07%

**Q.** For `CCc1ccc(-c2noc(Cn3nc(C(N)=O)ccc3=O)n2)cc1`, which Percent Effect is on record?
**A.** -8.7%

**Q.** For `O=C(NCCC1CN(C2CCCC2)CCO1)c1c[nH]c(=O)[nH]c1=O` (centres undefined), which Percent Effect is on record?
**A.** 5.79%

**Q.** How did the Percent Effect turn out when `CCOCCNCc1cc(O)c2cc(C)ccc2n1` was run?
**A.** -3.23%

**Q.** Which Percent Effect does the source give for `CC(C)COc1cncc(N2CCCC(CC(N)=O)C2)n1` (centres undefined) here?
**A.** 10.7%

**Q.** With `Cc1nnc(CN(C)CC(=O)N2CCCN(C3CCCC3)CC2)n1C` as the compound, how does the Percent Effect read?
**A.** -11.4%

**Q.** How did the Percent Effect turn out when `CCN(C(=O)Cn1cc(NC(=O)C(C)(C)C)cn1)c1ccccc1` was run?
**A.** -3.26%

**Q.** With `O=C1CC[C@@H](C(=O)N2CCC(Cn3cc(C4CCCCC4)nn3)CC2)N1` as the compound, how does the Percent Effect read?
**A.** 4.87%

**Q.** With `CCCS(=O)(=O)NCc1nc(C)cc(N2CCCC2)n1` as the compound, how does the Percent Effect read?
**A.** 4.77%

**Q.** `COc1cc(F)ccc1NC(=O)NC(C)C(=O)NC(C)(C)C` (centres undefined) was tested. Which Percent Effect did it give?
**A.** -11.6%

**Q.** Which Percent Effect does the source give for `COc1cccc(C)c1C(=O)N1CCc2ncnc(NCCO)c2CC1` here?
**A.** -1.45%

**Q.** For `CS(=O)(=O)NC(=O)c1ccn(-c2ccccc2Cl)n1`, which Percent Effect is on record?
**A.** 9.09%

**Q.** With `CCCN1CCN(S(=O)(=O)c2ccccc2OC)[C@H]2CS(=O)(=O)C[C@H]21` as the compound, how does the Percent Effect read?
**A.** 2.61%

**Q.** `O=C(C1CCCCN1Cc1nccn1CC(F)(F)F)N1CCCC1` (centres undefined) was tested. Which Percent Effect did it give?
**A.** -9.13%

**Q.** How did the Percent Effect turn out when `Cc1cc(C(N)=O)ccc1NC(=O)N1CCN(c2cccs2)CC1` was run?
**A.** -2.73%

**Q.** `Cc1cc(-n2cccn2)ccc1CN1CCOCC(CN(C)C)C1` (centres undefined) was tested. Which Percent Effect did it give?
**A.** -0.486%

**Q.** With `Cc1nnc(-c2cccc(C#N)c2)n1C1CCN(C2CC2)C1=O` (centres undefined) as the compound, how does the Percent Effect read?
**A.** -1.74%

**Q.** For `CC(C)[C@H]1CN(Cc2nccn2C)C[C@@H]1NC(=O)COCC(N)=O`, which Percent Effect is on record?
**A.** 9.37%

**Q.** For `Cc1cc(C)n(CCCN(C)c2cc(N(C)C)ncn2)n1`, which Percent Effect is on record?
**A.** 0.376%

**Q.** Which Percent Effect does the source give for `COc1nccc(N2CC[C@@H](N3CCC(O)CC3)[C@H](O)C2)c1C#N` here?
**A.** 5.62%

**Q.** How did the Percent Effect turn out when `CCN(Cc1nccn1C)C1CCN(c2ccccc2)C1=O` (centres undefined) was run?
**A.** -7.13%

**Q.** For `CC1CN(c2ncnc3c2cnn3C)CCN1c1nccs1` (centres undefined), which Percent Effect is on record?
**A.** 11.2%

**Q.** `CN1CCOC(CNCC(=O)NCCCc2ccccc2)C1` (centres undefined) was tested. Which Percent Effect did it give?
**A.** -10%

**Q.** With `O=C(CNc1ccc(OCC2CCOCC2)cc1)NCc1ccco1` as the compound, how does the Percent Effect read?
**A.** 0.773%
